Hits are enriched below; roughly 17% of the tested compounds scored in any of these assays.
ClpP mod: qHTS Assay for Activators of ClpP; ATP-dependent Clp protease proteolytic subunit (Bacillus subtilis (strain 168)), P80244; AID 651965, 2013; 340,000 compounds, 1.9% hits; Potency, µM (top dose mostly 57.5 µM); purified B. subtilis ClpP, FRET peptide cleavage, 20 min; active = well fitted falling curve with a large enough effect; inconclusive = small, poorly fitted or top-dose-only effect; inactive = no such curve, though single readings can be large or run the other way; also: the source files actives as falling curves though it sought activators and does not explain the sign; nearly all actives have a fitted effect of over 65% in size
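ClpP 10 microg/mL final, pH 8 Tris/KCl buffer with BSA, glycerol, Tween-20; compound pinned in; FRET-FV substrate; RT 20 min; Ex320/Em430; ΔFRET vs ADEP 5.8 microM, DMSO, no enzyme.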
DT40 TDP1 no CPT: qHTS for Inhibitors of human tyrosyl-DNA phosphodiesterase 1 (TDP1): qHTS in cells in absence of CPT. 420,000 compounds, 15% hits. DT40 Tdp1-/- hTDP1 cells, no CPT, ATP luminescence, 48 h. Potency, µM (top dose mostly 46.2 µM), actives largely listed as inhibitors; also: nearly all actives have a fitted effect of over 55% in size
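Readout: luminescence from CellTiter-Glo after 30 min in the dark at RT. Cells: DT40 Tdp1-/- with stable hTDP1, 400/well. Exposure: compounds alone, ≥48 hr, 37 °C.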
DT40 TDP1 CPT: growth inhibition of DT40 Tdp1-/-;hTDP1 cells with camptothecin (screen for TDP1 inhibitors) | chicken DT40 Tdp1-/-;hTDP1 cells + 20 nM CPT, ATP luminescence, 48 h | Potency, µM (highest dose often 46.2 µM), most hits filed as inhibitors | 420,000 compounds, 12% hits | AID 686979; also: nearly all actives have a fitted effect of over 55% in size
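Chicken DT40 Tdp1-/- cells complemented with human TDP1, 400 cells/well, exposed to compounds plus 20 nM camptothecin for at least 48 h at 37 C; viability read as ATP content by CellTiter-Glo luminescence.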
TDP1 inh: TDP1 (human) enzyme inhibition; recombinant TDP1, AlphaScreen DNA substrate cleavage; Potency, µM (highest dose often 130 µM), hits mostly inhibitors; 350,000 compounds, 0.28% hits; AID 485290; Q9NUW8; also: nearly all actives have a fitted effect of over 40% in size
Target sequence (Q9NUW8 whole entry, looked up): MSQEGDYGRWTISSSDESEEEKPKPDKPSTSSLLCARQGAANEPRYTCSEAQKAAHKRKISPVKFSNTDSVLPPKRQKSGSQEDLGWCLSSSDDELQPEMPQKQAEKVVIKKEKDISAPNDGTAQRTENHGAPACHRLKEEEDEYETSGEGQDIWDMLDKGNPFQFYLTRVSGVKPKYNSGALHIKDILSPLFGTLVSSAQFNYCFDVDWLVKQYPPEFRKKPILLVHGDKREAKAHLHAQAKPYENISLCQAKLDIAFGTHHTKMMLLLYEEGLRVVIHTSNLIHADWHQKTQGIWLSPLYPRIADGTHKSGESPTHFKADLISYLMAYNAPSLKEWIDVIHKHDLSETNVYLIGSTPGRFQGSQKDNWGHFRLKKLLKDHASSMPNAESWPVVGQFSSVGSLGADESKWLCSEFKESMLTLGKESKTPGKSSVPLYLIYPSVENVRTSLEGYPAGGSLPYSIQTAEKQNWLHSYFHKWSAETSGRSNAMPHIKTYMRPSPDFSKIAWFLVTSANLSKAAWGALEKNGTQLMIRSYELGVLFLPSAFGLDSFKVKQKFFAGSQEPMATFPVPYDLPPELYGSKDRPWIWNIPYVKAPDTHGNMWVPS
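Here, a 5' biotin and 3' phosphotyrosine-FITC DNA oligonucleotide reports Tdp1 activity: intact substrate bridges AlphaScreen beads, while cleavage leaves a 3' phosphate and drops signal. All incubations at room temperature.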
Numbers stand for hits; . = inactive; ? = inconclusive; / = no result shown; ! = not active in a repeat; [ ] = dose if it differs, or a comment. Unless noted, calls follow the shape of the dose curve; as a rule, active = well fitted curve in the direction sought with a large enough effect; inconclusive = small, poorly fitted or top-dose-only effect, or another doubt; inactive = no such curve, though single readings can be large; an effect the other way counts as inactive or inconclusive.

SMILES	ClpP mod	DT40 TDP1 no CPT	DT40 TDP1 CPT	TDP1 inh
COCCn1c(=O)[nH]c2cc(C(=O)N3CCN(c4ccc(Cl)cc4)CC3)ccc2c1=O	.	6.51µM	5.8µM	.
C=CCN(c1ccccc1)S(=O)(=O)c1cccc(C(=O)Nc2nc3ccccc3[nH]2)c1	.	13µM	21µM	.
CC(C)(C)C1CCSC2=NCCC[C@]2(c2ccccc2)C1 (stereo partly drawn)	.	18.4µM	?	/
CCN1CCN(C(=S)Nc2ccccc2Cl)CC1	.	?	11.2µM	.
CCc1ccccc1NC(=O)CSc1ncc2c(n1)-c1ccccc1N(Cc1ccc(C)cc1)S2(=O)=O	.	.	.	.
Fc1ccccc1N1CCN(C2CCN(Cc3c[nH]c4ccccc34)CC2)CC1	.	?	16.4µM	.
CCCCCC(=O)N1C[C@H](O)[C@@H](n2cc(COC(=O)c3ccccc3)nn2)C[C@@H]1c1ccc(Cl)cc1	.	25.9µM	?	/
COc1ccc2oc3cc(C)[n+]([O-])c(-c4ccc(C)cc4)c3c2c1	?	0.21µM	?	.
CN(CC(=O)Nc1cccc(C(F)(F)F)c1)Cc1ccccc1	.	9.2µM	?	.
COc1ccc(/C=C2\CCc3ccccc3C2=O)cc1OC	.	?	?	.
Cc1cc(C)cc(-n2c3ccc(NC(=O)Cc4cccc5ccccc45)cc3c(=O)n2C)c1	.	3.3µM	5.8µM	/
CS(=O)(=O)/C(C#N)=C/c1c(-c2ccccc2)nc2n1CCS2	.	.	.	/
Clc1cccc(Cl)c1CSc1nnc([C@@H]2CCCN2)o1	/	.	.	.
CCCCNc1ccc(-c2nc(-c3ccco3)no2)cc1[N+](=O)[O-]	.	?	.	.
CC(=NNC(=S)N(Cc1ccccn1)Cc1ccccn1)c1cnccn1	.	0.82µM	0.581µM	/
O=C(c1cccc([N+](=O)[O-])c1)N1CCCN(C(=O)c2cccc([N+](=O)[O-])c2)CC1	.	.	.	.
COc1ccc(NC(=O)CCc2nc3c(C)nn(-c4ccc(C)cc4)c3n(C)c2=O)c(OC)c1	.	.	.	.
S=C(Nc1ccccc1)N1CCC(Cc2ccccc2)CC1	.	3.66µM	4.11µM	/
Cc1sc2ncn(-n3c(C)ccc3C)c(=O)c2c1C	.	?	?	.
N#CC(c1ccccc1)c1ccc2c(C(F)(F)F)cc(C(F)(F)F)nc2n1 (stereo not drawn)	.	18µM	13µM	.
CC(C)Cn1c(N)c(C(=O)COC(=O)CC23CC4CC(CC(C4)C2)C3)c(=O)n(C)c1=O	.	7.3µM	7.3µM	.
O=C(O)c1cccc(-c2csc(C(O)c3cccc(Cl)c3)n2)c1 (stereo not drawn)	.	.	.	/
COc1cccc(NC(=O)C(c2ccccc2)N2CCCCC2)c1 (stereo not drawn)	/	?	.	.
COc1ccc(CN2CCC3(CCC(CNC(=O)C4CCCO4)O3)CC2)c(C)c1C (stereo not drawn)	/	.	?	/
CCOc1ccccc1NC(=O)Cc1coc2c(C)c(C)ccc12	.	?	?	.
SMILES	ClpP mod	DT40 TDP1 no CPT	DT40 TDP1 CPT	TDP1 inh
CCCOC(=O)c1ccc(Nc2nc3ccccc3nc2-n2nc(C)cc2C)cc1	.	.	.	.
CCC12CCCN3CCC4(C(=C(C(=O)OC)C1)Nc1ccccc14)C32 (stereo not drawn)	.	16µM	16µM	.
O=C(OCC(=O)N(CCc1ccccc1)Cc1ccccc1)c1cccc(S(=O)(=O)N2CCOCC2)c1	.	7.3µM	?	/
CCN(CC)C(=O)C1CCN(c2ncnc3c2cnn3-c2ccc(C)cc2C)CC1	.	20.6µM	?	.
CCN(CC)CCNC(=O)c1c(O)c2cccc3c2n(c1=O)CCC3	?	?	?	.
CCN1CCN(CC(=O)Nc2cccc(C)c2C)C(=O)C1=O	.	.	2.31µM	.
N#CSC(c1ccccc1)c1nc2ccccc2[nH]c1=O (stereo not drawn)	.	25.9µM	6.51µM	/
O=C(Cn1ncc2c([nH]c3ccccc32)c1=O)NCC1CCN(Cc2ccccc2F)CC1	.	.	.	.
Cc1c(CN(C)C(=O)/C=C/c2ccc([N+](=O)[O-])cc2)cnn1C	.	?	23µM	.
Cc1nn(-c2ccccc2)c(C)c1C(=O)OC(C)C(=O)NC1CCCCC1 (stereo not drawn)	/	10µM	16µM	.
S=c1[nH]nc(COc2ccccc2)n1/N=C/c1ccc(Cl)c(Cl)c1	.	.	.	/
Cc1cc(N2CCN(C(=O)c3ccco3)CC2)n2nc(-c3cccc(F)c3)cc2n1	?	?	?	.
Cc1cccc(CN2Cc3cccc4c3[C@H](C=CC4)CC2=O)c1	.	20µM	16µM	/
Cc1nn(CC(=O)Nc2cc(F)ccc2F)c(=O)c2cccn12	.	.	.	.
C=C(C)COc1ccc(-c2nc(N)nc(C)c2-c2ccc(OC)cc2)c(O)c1	25.1µM	?	?	.
CCCn1nc2cc(C(=O)NCC34CC5CC(CC(C5)C3)C4)ccc2c1OCC	.	18µM	21µM	.
CCOC(=O)c1cnc(-n2nc(C)cc2C)nc1N(C)C	.	?	?	.
CCOc1ccc(Cc2c(Cl)nc(SC)nc2N(C)C)cc1	.	16.4µM	18.4µM	.
COc1ccccc1-c1ccc2c(c1)C(C)(Cc1cccc(C#N)c1)C(=O)N2 (stereo not drawn)	.	16.4µM	20.6µM	/
COc1cc(CNCCc2c[nH]c3ccccc23)cc(Cl)c1OCC(N)=O	.	?	?	.
Cc1cccc(OCC(=O)Nc2cc(S(=O)(=O)N3CCCCC3)ccc2N2CCN(C)CC2)c1	.	?	?	.
CC(C)C[C@@H](CC(=O)N[C@@H](CCCN)CC(=O)N[C@@H]1CCNC[C@H]1C(=O)N[C@H](CC(=O)N[C@@H](CCC(=O)O)CC(=O)O)CC(C)C)NC(=O)[C@@H]1CCCC[C@H]1N	/	/	/	.
CCN(CC(=O)NCc1ccc(Cl)cc1)C(=O)CSc1ccccc1F	.	?	.	.
CC(C)C[C@H]1CNC(=S)N1C[C@H]1CCCN1C[C@H](Cc1ccc(O)cc1)N1C[C@H](Cc2ccccc2)N(CC2CCCCCC2)C1=S	.	18µM	18µM	/
CCOc1ccc(C(=O)CC(C(=O)O)N2CCCCC2)cc1 (stereo not drawn)	.	?	13µM	.
CC(=O)[C@H](CC(C)C)NC(=O)[C@@H](CC(C)C)NC(=O)[C@H](CC(C)C)NC(=O)OCc1ccccc1	/	0.188µM	0.15µM	.
C/C=C\C=C/C(=O)Nc1cccc(C2=NOC3(C2)C[C@@H](C(N)=O)N(C(=O)/C=C/CC)C3)c1 (stereo partly drawn)	.	.	.	.
CC(=O)O[C@H]1CC(C)(C)C(=C=C/C(C)=C/C=C/C(C)=C/C=C/C=C(C)/C=C/C=C(\C)C(=O)C[C@@]23O[C@]2(C)C[C@@H](O)CC3(C)C)[C@](C)(O)C1	.	?	25.9µM	.
Cc1ccc(-c2nc3ccccn3c2Nc2ccc3c(c2)OCCO3)s1	.	.	.	.
Cc1ccccc1Br	/	/	/	.
